For four compounds, composite z-score and z-score results are on record in PubChem BioAssay.

The subject of assay [1] is Wnt5a (protein binding on small-molecule microarray). Briefly: small molecules binding Wnt5a protein – biophysical, small-molecule microarray, 635/667 nm fluorescence, primary screen (AID 1142).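 Also: fluorescence read at 667 nm with signal to noise per printed feature.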 Conditions: 635 nm fluorescence, higher = more signal.
Assay [2] can be described thus: ATP-based viability of Huh7 replicon cells – cell-based, CellTiter-Glo luminescence, basal, 48 h, cytotoxicity control for HCV replication inhibitor project, primary screen (AID 1143).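 Also: Huh7 hepatoma cells carrying a hepatitis C replication reporter with no stimulus; test concentration not given here.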 The following applies: higher = more signal, called active from +8 up or from −8 down. (In general: A replicon is a self-replicating genome or part of one, used to study replication in cells.)

The nature of assay [3]: basal CRE-LacZ reporter activity in PC12 – cell-based, unstimulated, primary screen (AID 1145). The following applies: no forskolin, luminescence, 4.5 h, higher = more signal, called active from +8 up or from −8 down.
The nature of assay [4]: forskolin-driven CRE-LacZ activity in PC12 – cell-based, CRE-LacZ reporter, forskolin-stimulated, primary screen (AID 1146).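 Also: PC12 cells with 6xCRE LacZ reporter stimulated by forskolin 10 µM; beta-galactosidase reporter signal reflecting CREB driven transcription.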 The following applies: luminescence, 4.5 h, higher = more signal, called active from +8 up or from −8 down.
In assay [5] the target is Streptavidin (Streptomyces avidinii) (UniProt P22629). Nature of the assay: compounds binding control protein streptavidin – biophysical, small-molecule microarray, 635/667 nm fluorescence, artefact control for SMM compound annotation, primary screen (AID 1147).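 Also: signal reflects streptavidin binding to arrayed compounds as a control protein.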 The following applies: higher = more signal.
Assay [6] is described as follows: probe aInhba binding on compound microarray – biochemical, small-molecule microarray, 635/667 nm fluorescence, primary screen (AID 1148).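 Also: score merges 667nm spot fluorescence with signal-to-noise for antibody binding to printed compounds.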 The following applies: higher = more signal.
Assay [7] has as its target Torsin-1A (Homo sapiens) (UniProt O14656). Nature of the assay: TOR1A wild-type binding on microarray – cell lysate, small-molecule microarray, lysate, 635/667 nm, primary screen (AID 1149). Conditions: COS7 hTOR1A-WT lysate, 635 nm fluorescence, higher = more signal.
Assay [8] shares this target. Briefly: torsin A mutant lysate binding on microarrays – cell lysate, small-molecule microarray, COS7 lysate, 635/667 nm fluorescence, primary screen (AID 1150).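 Also: score pools 667 nm emission and signal to noise measuring lysate protein binding.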 Conditions: COS7 hTOR1A mutant lysate, 635 nm fluorescence, higher = more signal.
Assay [9] deals with Sonic hedgehog protein (Shh). Nature of the assay: Sonic hedgehog microarray binding compounds – biochemical, small-molecule microarray, 635/667 nm fluorescence, primary screen (AID 1151).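 Also: Shh protein binding to compounds spotted on small-molecule microarray slides; score combines spot fluorescence intensity with signal-to-noise across triplicate slides.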 Conditions: 635 nm fluorescence, higher = more signal.
A short description of assay [10]: optical density shifts of acrAB sulA E. coli – strain DRC41, OD650, 48 h, E. coli filamentation inducer project, primary screen (AID 1152).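 Also: E. coli MC1000 strain DRC41 lacking acrAB efflux pump and sulA.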 Conditions: higher = more signal, called active from +8 up or from −8 down.
Assay [11] in a line: probe aLefty1 binding on compound microarray – biochemical, small-molecule microarray, 635/667 nm fluorescence, primary screen (AID 1153).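 Also: score merges spot fluorescence with signal-to-noise ratio from the scanned slide images.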 The following applies: higher = more signal.
Assay [12] in a line: plasmodial surface anion channel blockers, osmotic lysis – cell-based, P. falciparum Indochina, OD700, 1 h, primary screen (AID 1154). The following applies: P. falciparum Indochina infected RBC osmotic lysis, higher = more signal, called active from +8 up or from −8 down.
The nature of assay [13]: plasmodial surface anion channel blockers, osmotic lysis – cell-based, P. falciparum Indochina, OD700, 2 h, primary screen (AID 1155).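 Also: lysis reports solute entry through the parasite surface anion channel PSAC.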 The following applies: P. falciparum Indochina infected erythrocytes, higher = more signal, called active from +8 up or from −8 down.
The nature of assay [14]: changes in parasitized red cell lysis, either direction – P. falciparum Indochina, OD700, 3 h, PSAC antagonist project, primary screen (AID 1156). The following applies: P. falciparum-infected erythrocytes, osmotic lysis, higher = more signal, called active from +8 up or from −8 down.
Assay [15] in a line: plasmodial surface anion channel blockers, osmotic lysis – cell-based, P. falciparum Indochina, OD700, 18 h, primary screen (AID 1157). Conditions: P. falciparum Indochina infected erythrocytes, osmotic lysis OD700, 18 h; higher = more signal, called active from +8 up or from −8 down.
Assay [16] in a line: S6 kinase pathway phospho-S6 level changes – cell-based, A549, cytoblot, luminescence, serum-stimulated, primary screen (AID 1158).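 Also: serum-stimulated A549 lung adenocarcinoma cells; signal is phosphorylated S6 detected by cytoblot immunostaining with HRP secondary.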 Conditions: 5 h, higher = more signal.
The target in assay [17] is NADPH oxidase 2 (Homo sapiens) (UniProt P04839). Nature of the assay: compounds shifting NOX2 Amplex Red fluorescence – cell-based, HEK293-NOX2, PMA-stimulated, NOX inhibitor project, primary screen (AID 1159). Also: test concentration not given here. Conditions: 45 min, higher = more signal, called active from +8 up or from −8 down.
Assay [18] deals with NADPH oxidase 4 (Homo sapiens) (UniProt Q9NPH5). Briefly: compounds shifting NOX4 Amplex Red fluorescence – cell-based, HEK293-NOX4, tetracycline-induced, NOX inhibitor project, primary screen (AID 1160). Conditions: HEK293-NOX4, Amplex Red H2O2 fluorescence, 45 min; higher = more signal, called active from +8 up or from −8 down.
In assay [19] the target is NADPH oxidase 5 (Homo sapiens) (UniProt Q96PH1). Briefly: compounds shifting NOX5 Amplex Red fluorescence – cell-based, HEK293-NOX5, NOX inhibitor project, primary screen (AID 1161). Conditions: HEK293-NOX5, ionomycin, 45 min, higher = more signal.
Assay [20] can be described thus: compound effects on lung adenocarcinoma cell viability – A549, calcein-AM fluorescence, 48 h, basal, profiling panel (AID 1162). Also: test concentration not given here. The following applies: higher = more signal.

Each structure is given as a SMILES string. Active and inactive are the calls of the source.

Sequence of NADPH oxidase 5 (Homo sapiens) (Q96PH1 whole entry, looked up): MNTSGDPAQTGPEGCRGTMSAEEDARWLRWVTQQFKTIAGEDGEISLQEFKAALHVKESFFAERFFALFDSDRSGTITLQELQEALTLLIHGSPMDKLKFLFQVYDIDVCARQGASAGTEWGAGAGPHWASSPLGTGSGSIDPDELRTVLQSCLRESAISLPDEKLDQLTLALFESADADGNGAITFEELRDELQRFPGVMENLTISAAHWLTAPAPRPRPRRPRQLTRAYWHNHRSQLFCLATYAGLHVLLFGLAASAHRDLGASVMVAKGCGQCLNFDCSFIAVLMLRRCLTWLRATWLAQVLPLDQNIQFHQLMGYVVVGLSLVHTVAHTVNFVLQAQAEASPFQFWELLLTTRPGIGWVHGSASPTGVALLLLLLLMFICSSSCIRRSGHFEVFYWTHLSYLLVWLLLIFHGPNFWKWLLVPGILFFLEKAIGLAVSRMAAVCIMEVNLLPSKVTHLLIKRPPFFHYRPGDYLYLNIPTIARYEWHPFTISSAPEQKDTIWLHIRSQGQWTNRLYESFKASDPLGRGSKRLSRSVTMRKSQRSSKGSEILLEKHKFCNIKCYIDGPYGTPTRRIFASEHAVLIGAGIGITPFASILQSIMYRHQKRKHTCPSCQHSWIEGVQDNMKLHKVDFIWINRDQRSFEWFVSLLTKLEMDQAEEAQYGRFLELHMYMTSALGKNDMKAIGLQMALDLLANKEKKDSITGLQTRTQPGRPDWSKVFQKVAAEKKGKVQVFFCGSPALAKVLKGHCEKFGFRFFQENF
Sequence of Streptavidin (Streptomyces avidinii) (P22629 whole entry, looked up): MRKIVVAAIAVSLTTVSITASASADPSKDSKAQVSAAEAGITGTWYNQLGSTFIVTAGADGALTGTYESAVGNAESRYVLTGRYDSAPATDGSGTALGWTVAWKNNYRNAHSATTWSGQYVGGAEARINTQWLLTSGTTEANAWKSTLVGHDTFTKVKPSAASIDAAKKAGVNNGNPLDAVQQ
Sequence of NADPH oxidase 2 (Homo sapiens) (P04839 whole entry, looked up): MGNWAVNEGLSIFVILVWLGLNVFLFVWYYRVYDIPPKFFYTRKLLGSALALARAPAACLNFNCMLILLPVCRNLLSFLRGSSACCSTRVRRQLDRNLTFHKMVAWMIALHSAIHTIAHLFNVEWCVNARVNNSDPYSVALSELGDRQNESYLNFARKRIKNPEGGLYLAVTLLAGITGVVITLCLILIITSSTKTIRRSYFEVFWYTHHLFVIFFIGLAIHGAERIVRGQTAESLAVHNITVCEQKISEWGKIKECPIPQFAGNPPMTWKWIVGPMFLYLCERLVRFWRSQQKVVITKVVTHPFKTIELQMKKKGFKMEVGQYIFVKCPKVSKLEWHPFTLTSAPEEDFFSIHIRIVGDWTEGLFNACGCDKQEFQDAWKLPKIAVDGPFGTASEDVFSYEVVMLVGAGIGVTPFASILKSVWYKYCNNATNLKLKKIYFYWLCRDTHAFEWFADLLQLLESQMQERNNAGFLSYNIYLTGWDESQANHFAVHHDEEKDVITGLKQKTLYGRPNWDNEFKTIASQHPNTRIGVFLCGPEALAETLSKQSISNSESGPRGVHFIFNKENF
Sequence of NADPH oxidase 4 (Homo sapiens) (Q9NPH5 whole entry, looked up): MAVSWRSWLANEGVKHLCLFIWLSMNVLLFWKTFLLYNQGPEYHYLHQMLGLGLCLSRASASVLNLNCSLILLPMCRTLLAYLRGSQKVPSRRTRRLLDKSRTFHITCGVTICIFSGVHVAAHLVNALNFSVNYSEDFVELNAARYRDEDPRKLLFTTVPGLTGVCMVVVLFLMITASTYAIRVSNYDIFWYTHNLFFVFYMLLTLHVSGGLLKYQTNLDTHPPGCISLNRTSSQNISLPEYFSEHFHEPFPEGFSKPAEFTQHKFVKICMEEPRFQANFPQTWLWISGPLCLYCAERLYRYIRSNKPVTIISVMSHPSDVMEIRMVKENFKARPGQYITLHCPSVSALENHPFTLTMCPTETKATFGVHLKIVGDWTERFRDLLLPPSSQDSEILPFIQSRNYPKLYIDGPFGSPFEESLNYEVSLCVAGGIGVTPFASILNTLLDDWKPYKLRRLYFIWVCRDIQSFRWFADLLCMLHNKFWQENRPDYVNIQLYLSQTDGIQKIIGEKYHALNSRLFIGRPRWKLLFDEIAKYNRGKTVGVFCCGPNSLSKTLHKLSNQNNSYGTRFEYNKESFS
Sequence of Torsin-1A (Homo sapiens) (O14656 whole entry, looked up): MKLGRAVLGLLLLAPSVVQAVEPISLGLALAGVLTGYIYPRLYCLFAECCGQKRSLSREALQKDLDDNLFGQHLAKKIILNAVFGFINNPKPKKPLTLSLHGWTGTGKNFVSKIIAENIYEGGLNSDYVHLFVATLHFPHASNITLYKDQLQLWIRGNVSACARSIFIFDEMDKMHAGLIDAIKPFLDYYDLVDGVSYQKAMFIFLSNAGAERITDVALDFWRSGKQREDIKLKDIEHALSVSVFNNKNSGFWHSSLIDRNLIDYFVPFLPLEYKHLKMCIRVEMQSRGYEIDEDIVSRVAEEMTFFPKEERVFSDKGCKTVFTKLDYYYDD

`COC(=O)[C@@]1(CCC(=O)OC(C)(C)C)COC(c2ccc(OCCCO)cc2)=N1`: the composite z-score in assay [1] was -0.328; in assay [5] it was -1.44; in assay [6], -0.109; in the assay with Torsin-1A (Homo sapiens) [7], -1.3; with Torsin-1A (Homo sapiens) [8] it was -0.742; in assay [9], -1.03. This compound returned a composite z-score in [11] of 0.0721. The z-score in assay [2] was -0.243 (inactive); in assay [3], 0.694 (inactive); in assay [4], -1.14 (inactive); in [10] it was 1.06 (inactive); in assay [12], 21 (active); in assay [13] it was 3.26 (inactive). Also, the z-score in assay [14] was 0.0081 (inactive); in assay [15], 0.613 (inactive); in assay [16] it was 0.21; in assay [17] it was -0.0972 (inactive); in [18], 0.562 (inactive); in [19], -2.25. Also, the z-score in assay [20] is 0.196.

Turning to `O=C(N1CCCCC1)[C@@]1(Cc2ccccc2)N=C(c2ccc(OCCCO)cc2)O[C@H]1c1ccccc1`, the composite z-score in [1] is 0.578; in [5] it was 1.13; in assay [6], 0.749; in the assay with Torsin-1A (Homo sapiens) [7], 0.599; with Torsin-1A (Homo sapiens) [8], 1.42; in assay [9], -0.401. This compound came in with a composite z-score in assay [11] of 1.17. Moreover, the z-score in assay [2] is -5.07 (inactive); in [3] it was 0.414 (inactive); in [4] it was -1.06 (inactive); in assay [10] it was 0.696 (inactive); in assay [12] it was 14.3 (active); in [13] it was 2.37 (inactive). Also, the z-score in assay [14] is 2.82 (inactive); in assay [15], -0.657 (inactive); in assay [16], 0.845; in assay [17], -2.63 (inactive); in [18], 0.489 (inactive); in assay [19], -0.326. Besides, the z-score in assay [20] was -1.51.

With `Cc1ccc(N2C(=O)c3ccccc3[C@](C)(C(=O)NC3CC3)[C@@H]2c2ccc(CO)cc2)nc1`, the composite z-score is 0.119 in assay [1]; -0.468 in assay [5]; 0.0053 in [6]; 0.141 in the assay with Torsin-1A (Homo sapiens) [7]; 1.06 with Torsin-1A (Homo sapiens) [8]; 0.496 in [9]. Besides, the composite z-score in [11] was -0.0162. Besides, the z-score in assay [2] was 0.0401 (inactive); in assay [3], -0.619 (inactive); in assay [4], -0.732 (inactive); in assay [10], 1.3 (inactive); in assay [12], 0.262 (inactive); in [13] it was -0.236 (inactive). The z-score in [14] is 0.151 (inactive); in assay [15], -0.0411 (inactive); in assay [16], 0.199; in [17] it was -0.712 (inactive); in assay [18] it was 0.504 (inactive); in assay [19] it was 0.398. The z-score in assay [20] is 0.434.

Regarding `[N-]=[N+]=NCc1ccccc1C[C@@]1(C(=O)O)N=C(c2ccc(OCCCO)cc2)O[C@@H]1c1ccccc1`, the composite z-score in [1] was 0.0855; in assay [5] it was 0.246; in [6] it was -0.0421; in the assay with Torsin-1A (Homo sapiens) [7], -0.233; in the assay with Torsin-1A (Homo sapiens) [8], 0.0019; in [9], -0.515. The compound further registered a composite z-score in [11] of -0.0654. In addition, the z-score is -0.563 (inactive) in assay [2]; -0.137 (inactive) in [3]; 0.718 (inactive) in assay [4]; 0.706 (inactive) in assay [10]; 15.1 (active) in assay [12]; 2.07 (inactive) in [13]. Besides, the z-score is 0.912 (inactive) in assay [14]; 0.199 (inactive) in assay [15]; 0.218 in assay [16]; 1.07 (inactive) in [17]; 1.34 (inactive) in assay [18]; 1.48 in [19]. Moreover, in assay [20], the z-score is 0.349.
